Tests used:
[1] = target: T1, Aspartate--tRNA(Asp/Asn) ligase (Mycobacterium tuberculosis (strain ATCC 25618 / H37Rv)) (UniProt P9WFW3); test: Assay for Asp RNA synthetase-1 from Mycobacterium tuberculosis; format: functional; parameters: scale not given: direction of the effect not stated beside the values; conditions: 30 µM; note: in the data most compounds retested in dose-response had high values
T1 sequence (whole entry): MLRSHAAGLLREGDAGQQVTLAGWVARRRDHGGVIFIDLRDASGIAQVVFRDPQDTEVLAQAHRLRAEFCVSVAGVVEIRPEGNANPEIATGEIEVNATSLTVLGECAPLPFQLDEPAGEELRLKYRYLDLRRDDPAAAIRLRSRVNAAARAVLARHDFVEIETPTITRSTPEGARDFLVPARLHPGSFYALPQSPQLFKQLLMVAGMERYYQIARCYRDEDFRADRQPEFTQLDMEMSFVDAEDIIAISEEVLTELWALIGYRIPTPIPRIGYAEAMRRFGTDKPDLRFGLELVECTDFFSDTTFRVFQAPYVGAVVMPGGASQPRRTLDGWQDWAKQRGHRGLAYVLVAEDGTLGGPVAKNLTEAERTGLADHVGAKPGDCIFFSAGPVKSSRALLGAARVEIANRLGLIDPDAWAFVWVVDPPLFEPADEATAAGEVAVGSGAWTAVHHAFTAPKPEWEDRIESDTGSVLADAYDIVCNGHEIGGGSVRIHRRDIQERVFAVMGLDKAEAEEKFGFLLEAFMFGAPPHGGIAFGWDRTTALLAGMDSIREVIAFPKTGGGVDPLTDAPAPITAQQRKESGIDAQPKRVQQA

[2] = target: Shiga toxin 2 (Escherichia coli O157:H7) (UniProt P09385+P09386); test: E. coli 0.157:H7 Shiga Toxin SOP - stx2 screening assay; format: functional; parameters: scale not given: direction of the effect not stated beside the values; conditions: 30 µM

Row | SMILES | Percent Effect [1] [%] | Percent Effect [2] [%]
1 | c1cc(-c2nc(CN3CCn4c(nnc4C4CC4)C3)cs2)cs1 | -2.61 | -11.5
2 | Cn1ccnc1CN1CCN(CC(O)c2cccc(F)c2)CC1 (configuration not stated) | 1.53 | 14
3 | COCCN1CC[C@]2(CN(C(=O)c3cccs3)C[C@H]2C)C1=O | 1.59 | -8.13
4 | CC(C)c1noc(CN2CCN(C(=O)c3ccccc3F)CC2)n1 | -2.91 | 12.1
5 | CCCS(=O)(=O)N1CCC2(CN(c3cnn(C)c3)C(=O)CN2C)C1 (configuration not stated) | -0.662 | -13.9
6 | COCC(=O)N1CC[C@@H]2CN(Cc3cccc(Cl)c3)S(=O)(=O)[C@@H]2CC1 | 3.55 | -12.7
7 | CC(Cn1cccn1)NC(=O)NCc1cccs1 (configuration not stated) | -7.69 | -7.84
8 | COc1ccc(Oc2cncc(C3CCCN3C(C)=O)n2)cc1 (configuration not stated) | 0.194 | -6.98
9 | COCc1c(C(=O)NC2CCCC2)nnn1-c1ccc(C)cc1 | -4.96 | 10.2
10 | COCC1CN(C(=O)c2cccn2C)Cc2ncnn2C1 (configuration not stated) | 12.6 | -34.6
11 | c1ccc(OC2CCCC2)c(CNC2CCc3ncnn3C2)c1 (configuration not stated) | -1.83 | 9.47
12 | c1cncc(OCc2noc3c2CN(Cc2ccoc2)CC3)c1 | 2.82 | -31.1
13 | Cn1cccc1C(=O)N1CC[C@H]2C[C@@H](c3ccncn3)O[C@@H]2C1 | -6.89 | 7.29
14 | CC(Cn1cncn1)NCc1nncn1C1CCCCC1 (configuration not stated) | -4.88 | 2.43
15 | COc1ccccc1C1CNC(=O)c2nc(-c3ncc[nH]3)[nH]c2C1 (configuration not stated) | 2.38 | -14.6
16 | CC1(C)OCC(CNC(=O)c2cnn(-c3ccc(Cl)cc3)c2N)O1 (configuration not stated) | 2.4 | 47.4
17 | CSc1ccc(-c2nc(CN3CCC(NC(C)=O)C3)c(C)o2)cc1 (configuration not stated) | 2.73 | -5.95
18 | Fc1ccc(OCc2noc(CN3CCc4cncnc4C3)n2)cc1 | -0.7 | -1.88
19 | CCn1ccnc1CN1CCCN(C(=O)Cn2nc(C)cc2C)CC1 | 3.14 | 8.68
20 | O=C(COc1ccccc1)N1CCC[C@]2(C[C@H](OCC3CC3)CO2)C1 | 1.3 | -10.4
21 | COc1c(C(=O)NCc2cccnc2)nnn1Cc1ccc(C)cc1 | -4.7 | -4.95
22 | CC(C)(C)c1cc(CN2CC[C@@H](NC(=O)c3cccnc3)[C@H](O)C2)n[nH]1 | -4.62 | 14.9
23 | Cc1noc(C)c1C(=O)NCC(c1ccc(F)cc1)N(C)C (configuration not stated) | 1.51 | 16

Row | SMILES | Percent Effect [1] [%] | Percent Effect [2] [%]
24 | Cc1cc(C(=O)N2C[C@@H]3COC[C@]3(c3nnc(C4CC4)o3)C2)on1 | 2.94 | -27.3
25 | COCc1cc(NCc2cc(F)ccc2F)n2nccc2n1 | 7.1 | -13.4
26 | Cc1nc(C)n(CC2CCCN(CC(=O)Nc3c(C)n[nH]c3C)C2)n1 (configuration not stated) | -1.34 | 32.2
27 | COc1ccccc1C(O)CNC(=O)NCc1cccnc1OC (configuration not stated) | -0.742 | 9.52
28 | COCc1nn(C(C)C)c2c1CCN(Cc1cccs1)C2 | -2.9 | 18.3
29 | Cc1cnn(CC2CCCN2Cc2cc(=O)n3ccccc3n2)c1 (configuration not stated) | 2.04 | 2.37
30 | CCc1n[nH]c(C2CN(Cc3nnc(C4CC4)n3C)CCO2)n1 (configuration not stated) | -0.577 | 9.55
31 | Cc1cc(C)n(C2CN(CC(=O)N(C)Cc3ccc(C)o3)C2)n1 | -0.898 | 0.889
32 | Cc1nc(C)n(CC2CCCN(Cc3ccc(C(N)=O)cc3)C2)n1 (configuration not stated) | -5.85 | 20.8
33 | O=C1CCC2(CCCN(CCc3ccccc3)C2)N1Cc1cccnc1 (configuration not stated) | 4.25 | -5.68
34 | COCc1nc2cc(NCc3ccc(C)o3)ccc2o1 | 25.1 | -21.1
35 | O=C(c1ccc2c(c1)COC2)N1CCC(Nc2cccnn2)CC1 | -1.3 | -8.52
36 | CN(C)c1cc(C(=O)N2CCN(S(C)(=O)=O)CC2)ccn1 | -0.122 | -36.9
37 | Cc1ccoc1-c1nnc(CNCCn2cccn2)o1 | 0.914 | -39.9
38 | COc1ccc(C(=O)NCC(c2cccn2C)N2CCCC2)c(OC)c1 (configuration not stated) | -4.85 | -22.3
39 | Cn1nc2c(cc1=O)CN(Cc1nnc(-c3ccco3)o1)CC2 | 15.6 | 2.57
40 | CCc1nc(CN(C)CC2CCN(CC(C)O)CC2)no1 (configuration not stated) | -3.85 | 11
41 | COc1cccc(CN2CCCC3(CCN(C(=O)[C@H]4CCCO4)C3)C2)c1 (some centres not stated) | 2.84 | 5.38
42 | Cc1n[nH]c(C2CN(C(=O)Cn3ccccc3=O)CCO2)n1 (configuration not stated) | -3.22 | 10.2
43 | Cc1ccc(N2CCC3(CCN(C(N)=O)CC3)CC2)nn1 | 2.03 | -2.18
44 | CNc1cncc(C2CCCN2Cc2ccccn2)n1 (configuration not stated) | -3.38 | -10.2
45 | NC(=O)c1cc(C2CCCN(CCCOc3ccccc3)C2)n[nH]1 (configuration not stated) | -1.57 | -26
46 | OC[C@H]1CC[C@]2(CC1)CN(Cc1ccccc1F)Cc1ccccc1O2 | -2.81 | 20.1

— ChEMBL document CHEMBL3988442, “University of Dundee, Small-Polar-MMV Screening Library” (2021)
